The values that follow come from PubChem BioAssay.

Each structure is given as a SMILES string.

The experiment deals with Human papillomavirus type 1a protein E7 (residues 44-93). Kind of experiment: HPV1a E7 fragment binders on microarrays, primary screen, biochemical, small-molecule microarray, residues 44-93, 635 nm fluorescence (AID 1108).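 Also: E7 fragment applied at 1 µg/mL in TBST for 1 h at 4 C; score combines spot fluorescence with its signal to noise ratio.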 Conditions: small-molecule microarray binding, fluorescence 635 nm; higher = more signal.
For `CS(=O)(=O)CCOC(=O)C1=CC(CCCO)=CC(c2ccc(CN3CCCC3)cc2)N(Cc2sc3ccccc3c2Cl)C=C1C(=O)OCCS(C)(=O)=O` (stereo not given), the composite z-score was 0.611.
The value for `CCOc1cc(C(O)C2C=CC3C(=O)NC(=O)C3N2Nc2ccc(Cl)cc2Cl)ccc1O` (stereo not given) was -1.7; that for `Cc1cc(C)c(C(O)C2C=CC3C(=O)N(c4ccccc4)C(=O)C3N2Nc2ccccc2F)c(C)c1` (stereo not given) was 0.0453.
The result for `CCOC(=O)C[C@H]1[C@H](OC(=O)Cc2ccc3c(c2)OCO3)[C@@H](NC(=O)c2ccc3ccccc3n2)c2cc(OCCCO)ccc2N1C(=O)c1ccccc1` reads 0.348; that for `NCCCCCNC(=O)[C@@H]1C[C@@H]2C(=O)N[C@@H](CCCCN)C(=O)N2[C@@H]1c1ccc(O)cc1`, 1.37; that for `O=C(C1N=C(c2ccc(OCCCO)cc2)N(c2ccccc2)O1)N1CCCCC1` (stereo not given), 1.26.
The compound `C=CCC(OC(C)=O)[C@@H]1[C@@H](N(Cc2ccc(-c3ccccc3)cc2)C(=O)c2ccc(-c3ccccc3)cc2)c2cc(OCCCO)ccc2N1C(=O)c1ccc2ccccc2c1` (stereo not given in full) had a composite z-score of 0.508.
Turning to `CCCC[C@@H](O)C1=C(COC)C[C@H]2C(=O)N(Cc3ccccc3)C(=O)[C@H]2[C@H]1CO`, the composite z-score came out at 0.34.
With `COc1ccc(CCNC(=O)[C@@]2(Sc3ccc(C)cc3)CC(=O)N(Cc3ccccc3C(F)(F)F)[C@@H]2c2ccc(CO)cc2I)cc1`, the composite z-score was 0.497.
`CCC#CCN(Cc1ccccc1Br)[C@H](/C=C/C1CC1)[C@@H](O)Cc1ccccc1` yielded a composite z-score of -1.04.
The value for `NCCCCCNC(=O)[C@H]1C[C@H]2C(=O)N3CCC[C@H]3C(=O)N2[C@H]1c1cccc(OCCO)c1` was 1.32; that for `CC(C)[Si](C#CCCCC#N)(O[C@H](c1ccccc1)c1cn(Cc2ccccc2)nn1)C(C)C` was 0.157.
The value for `CC(C)N1CC=CC23O[C@@H]4C=CCCOC(=O)C4[C@H]2C(=O)N(CCCO)[C@@H]3C1=O` (stereo not given in full) was 0.0707; that for `[N-]=[N+]=Nc1ccccc1C[C@]1(C(=O)NCC(O)CO)COC(c2ccc(OCCCO)cc2)=N1` (stereo not given in full) was 0.776; that for `COCC(=C=CC[C@H](O)c1ccc(CO)o1)CCO` was 0.76.
The compound `CC(C)C(CO)N1C(=O)[C@@H]2[C@H]3C(=O)OCC=C[C@H]3OC23C=CCN(c2ccc(Cl)cc2)C(=O)[C@@H]13` (stereo not given in full) yielded a composite z-score of -0.0683.
As to `COc1ccc([Si](C)(C)[C@H]2[C@H](CC(=O)N3Cc4ccccc4C[C@H]3CO)O[C@@]3(C(=O)N(Cc4ccc(N5CCOC5=O)cc4)c4ccccc43)[C@@H]2C)cc1`, the composite z-score came to 0.559.
`CCCC[C@@H](O)C1=C(COc2ccccc2)C[C@H]2C(=O)N(Cc3ccccc3)C(=O)[C@H]2[C@H]1CO` gave a composite z-score of 0.207.
The value for `C[C@@H]1NC(=O)[C@@H](Cc2ccccc2)NC(=O)[C@@]23C(=O)N[C@@H](Cc4ccccc4)C2[C@H](C)[C@@]2(C)O[C@H]2C3/C=C/C/C=C\CNC1=O` (stereo not given in full) was 0.739; that for `[N-]=[N+]=Nc1ccccc1C[C@]1(C(=O)NCCN2CCOCC2)COC(c2ccc(OCCCO)cc2)=N1` was 1.4.
As to `CC(C)C(CO)N1C(=O)[C@@H]2C3C(=O)OCCC/C=C\[C@H]3OC23C=CCN(c2ccc4ccccc4c2)C(=O)[C@@H]13` (stereo not given in full), the composite z-score is -0.812.
The result for `C=C(/C(=C/C[C@H](OC(=O)c1ccncc1)c1ccc(CO)o1)c1cnc2ccccc2c1)C(C)C` reads 1.38.
In the case of `C=CCOC(=O)[C@@H]1[C@H]2C(=O)O[C@H](c3ccccc3)[C@H](c3ccccc3)N2[C@H](c2ccc(OCCOC(=O)[C@@H]3C[C@@H]4C(=O)N[C@@H](CCCC[N+](C)(C)C)C(=O)N4[C@@H]3c3ccc(O)cc3)cc2)[C@@]12C(=O)Nc1ccc(I)cc12`, the composite z-score turned out to be 1.41.
The value for `CCCCC(O)C1C=CC2C(=O)N(C)C(=O)C2N1N(c1ccccc1)c1ccccc1` (stereo not given) was 0.447.
With `CCCC=C(CCC)[C@@H](NC(=O)c1cccs1)c1ccc(C(=O)OC)cc1`, the composite z-score is 0.805.
The value for `Cc1ccccc1C(O)C1C=CC2C(=O)NC(=O)C2N1Nc1ccccn1` (stereo not given) was -0.439; that for `C=CCNC(=O)[C@@H]1[C@H]2C(=O)O[C@H](c3ccccc3)[C@H](c3ccccc3)N2[C@H](c2ccccc2OCCO)[C@@]12C(=O)N(C(=O)OCCOC)c1ccc(C#CC3(O)CCCCCC3)cc12` was 1.23; that for `CCCNC(=O)[C@@H]1c2ccccc2C(=O)N(Cc2ccc(OC(F)(F)F)cc2)[C@H]1c1ccc(CO)cc1` was 0.957.
The value for `CCCNC(=O)[C@@]1(C)c2ccccc2C(=O)N(c2ccc(C)cn2)[C@H]1c1ccc(CO)cc1` was -0.846.
The result for `COc1cc2c(cc1O)C(c1ccc(CN3CCCC3)cc1)N(Cc1cc3c(cc1Br)OCO3)CC2` (stereo not given) reads -1.28; that for `CCOC(=O)C[C@H]1[C@H](OC(=O)Cc2ccc3c(c2)OCO3)[C@@H](NC(=O)C2CCCCC2)c2cc(OCCCO)ccc2N1C(=O)c1ccccc1`, 0.232; that for `O=C(NCc1ccc(F)cc1)[C@H]1C[C@H]2C(=O)NCC(=O)N2[C@H]1c1ccc(O)cc1`, 1.03.
Compound `CN(C)c1ccc(C(O)C2C=CC3C(=O)NC(=O)C3N2Nc2ccccn2)cc1` (stereo not given) displayed a composite z-score of 1.34.
In turn, `COc1ccc([Si](C)(C)[C@@H]2[C@@H](CC(=O)N(CCO)Cc3ccccc3)O[C@]3(C(=O)N(Cc4cccc(N5CCCCC5=O)c4)c4ccccc43)[C@H]2C)cc1` displayed a composite z-score of 0.846.
`CCOC(=O)C[C@H]1[C@H](OC(=O)c2ccc(C(=O)c3ccccc3)cc2)[C@@H](NC(=O)C2CCCCC2)c2cc(OCCCO)ccc2N1C(=O)c1ccc2ccccc2n1`: the composite z-score is 1.3.
